Bioassay records deposited in PubChem by Sanford-Burnham Center for Chemical Genomics.
An excerpt weighted towards active compounds, which were near 2.7% of everything screened.
aDG glyco act – activators of alpha-DG glycosylation, primary screen, uHTS, Pro5-aDG cells, AlphaScreen | activation, % at 10 µM | actives 0.22% (n = 360,000) | AID 624168, 2012 | alpha-DG glycosylation AlphaScreen (IIH6); 0% Pro5, 100% B10-LARGE cell signal;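 active = activation of at least 8% versus controls, or a plate z-score of at least 8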;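 also: Pro5 are CHO cells carrying HIG-tagged alpha-DG that lacks glycosylation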
MPTP block – mitochondrial permeability transition pore inhibitors, primary screen, biochemical, isolated mouse mitochondria, absorbance; inhibition, % at 10 µM; Ca2+ swelling absorbance, 30 min; actives 1.4% (n = 360,000);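 active = inhibition of 50% or more, scaled per plate between neutral and stimulator controls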;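 also: 0% = DMSO wells given calcium and 100% = 1 mM EGTA wells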
NadD block – inhibitors of S. aureus NadD, primary screen, biochemical, colorimetric, uHTS | inhibition, % at 20 µM | purified NadD enzyme, colorimetric absorbance read-out | actives 0.78% (n = 360,000) | Nicotinate-nucleotide adenylyltransferase NadD (Staphylococcus aureus N315); in the data active = inhibition above about 26%
TAG inh – inhibitors of triacylglycerol accumulation, primary screen, cell-based, uHTS, fluorescence, H9c2 | H9c2 cells, Nile Red lipid (TAG) fluorescence; cells loaded with 200 µM oleic acid | inhibition, % at 12.5 µM | actives 0.66% (n = 230,000);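 active = pattern-corrected inhibition of lipid staining of at least 50% with the nuclear-stain viability signal not falling by more than 50%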;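 also: 0% = DMSO wells and 100% = triacsin C control wells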
Rh123 counter – fluorescence retest of MPTP screen hits in isolated mitochondria, single concentration | membrane potential, Rhodamine 123 fluorescence | shares compounds with MPTP block | actives 78% (n = 5,000) | inhibition, % at 10 µM; in the data active = inhibition above about 22%;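 also: 0% = DMSO vehicle and 100% = positive control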
MPTP abs DR – mitochondrial permeability transition pore inhibitors, dose response, biochemical, absorbance, uHTS hits; shares compounds with MPTP block; isolated mitochondria swelling; IC50, µM; actives 58% (n = 780); AID 651561, 2012; in the data active = IC50 below about 20 µM
MPTP counter DR – fluorescent counter-screen in isolated mitochondria, dose response, counter-screen for MPTP inhibitor project, biochemical, fluorescence, uHTS hits; isolated mitochondria counterscreen, fluorescence read-out; IC50, µM; shares compounds with MPTP block; actives 49% (n = 780); AID 651564, 2012; in the data active = IC50 below about 80 µM
* hit, by the source's call.

What do the screens show for `Cc1cc(Br)c(NC(=O)CSc2n[nH]c(N)n2)c(Br)c1`?
aDG glyco act: 0.1; MPTP block: -0.8; NadD block: 2.7; TAG inh: 3.4

How did O=C(COc1cccc(C(F)(F)F)c1)NCC(c1cccs1)N1CCOCC1 (configuration not stated) do in these assays?
aDG glyco act: -0.2; MPTP block: -2.1; NadD block: 0.3; TAG inh: -23.4

How did CCN(c1cccc(C(F)(F)F)c1)S(=O)(=O)c1ccc2c(c1)CCN2C(=O)C1CC1 do in these assays?
aDG glyco act: 3.6; MPTP block: 62.2*; NadD block: -4.8; TAG inh: -49.7; Rh123 counter: 63.5*

What do the screens show for `C(=N\NC1=Nc2cccc3cccc1c23)/c1ccccc1`?
aDG glyco act: -0.4; MPTP block: 1.5; NadD block: 6.0

How did COc1ccc(NC(=O)C2CCCN(C(=O)c3ccc(Cl)cc3)C2)cc1S(=O)(=O)N(C)C (configuration not stated) do in these assays?
aDG glyco act: 0.0; MPTP block: -0.6; NadD block: 0.4; TAG inh: 4.2

What do the screens show for `CN1CCN(C2Cc3cc(F)ccc3Sc3ccc(Cl)cc32)CC1` (configuration not stated)?
aDG glyco act: 0.0; MPTP block: -5.0; NadD block: -6.6; TAG inh: -8.4

What do the screens show for `C=CCn1c(SCC2CCCCO2)nc2sc(CC)cc2c1=O` (configuration not stated)?
aDG glyco act: 0.1; MPTP block: 54.4*; NadD block: -12.5; TAG inh: 16.8; Rh123 counter: 22.4*

How did COC(=O)C[C@H]1CC[C@@H](NC(=O)C2CC2)[C@@H](CO)O1 do in these assays?
aDG glyco act: 0.0; MPTP block: -0.6

How did Cc1cc(C)nc(/N=C(\N)Nc2ccc(OCCC(C)C)cc2)n1 do in these assays?
aDG glyco act: 0.1; MPTP block: 100.0*; NadD block: -7.1; Rh123 counter: 91.0*

What do the screens show for `CC(=O)Nc1ccc(NC(=S)Nc2ccc(Br)cc2)cc1`?
aDG glyco act: 0.0; MPTP block: 97.8*; NadD block: 0.1; TAG inh: -11.9; Rh123 counter: 88.4*

Results for Cn1cc(Cc2ccc(C(=O)N3CCN(Cc4ccccc4)CC3)cn2)c2ccccc21 ?
aDG glyco act: 0.3; MPTP block: -1.9; NadD block: 7.7; TAG inh: 0.6

What do the screens show for `COc1cccc(OCCNC(=O)c2cc([N+](=O)[O-])cc([N+](=O)[O-])c2)c1`?
aDG glyco act: -0.1; MPTP block: -0.5; NadD block: -3.2; TAG inh: -7.6

Results for CCOC(=O)[C@@H]1[C@H]2COc3cc(OC)ccc3[C@H]2N2C(=O)N(c3ccc(C(F)(F)F)cc3)C(=O)[C@]12C ?
aDG glyco act: 0.2; MPTP block: 83.7*; NadD block: -4.8; TAG inh: 9.8; Rh123 counter: 89.7*

What do the screens show for `O=C(Nc1cccc(C(F)(F)F)c1)c1cc(-c2ccc(F)cc2)on1`?
aDG glyco act: -0.1; MPTP block: 66.8*; NadD block: -2.9; TAG inh: -2.1; Rh123 counter: 15.7; MPTP abs DR: >100; MPTP counter DR: >80

How did Cc1ccc2cc(C3C(C#N)=C(N)Oc4c3ccc3cccnc43)c(=O)[nH]c2c1 (configuration not stated) do in these assays?
aDG glyco act: 0.1; MPTP block: -3.0; NadD block: 19.0

What do the screens show for `CC(C)(C)C(C(=O)NC1CCCC1)N1CCN(c2ncccc2C#N)CC1` (configuration not stated)?
aDG glyco act: -0.1; MPTP block: 0.5

How did N#Cc1ccc(NC(=S)Nc2ccccc2)cc1 do in these assays?
aDG glyco act: 0.0; MPTP block: 90.0*; NadD block: 2.4; TAG inh: 7.4; Rh123 counter: 92.0*

Results for C#CCOCCOCCOCCNc1nc(N2CCN(C(=O)Cn3cc(CCCN=C(N)N)nn3)CC2)nc(N2CCN(C(=O)[C@H]([C@@H](C)CC)n3cc(CCCCN)nn3)CC2)n1 ?
aDG glyco act: 0.2; MPTP block: -1.4; NadD block: -7.5; TAG inh: 0.6

How did Cc1ccc(-c2cc(NC(=O)CCl)n(-c3ccccc3)n2)cc1 do in these assays?
aDG glyco act: -0.1; MPTP block: -1.3; NadD block: -1.6; TAG inh: -16.7

Results for C=C(C)C(=O)OCC(O)COc1ccc(C(C)(C)c2ccc(OCC(O)COC(=O)C(=C)C)cc2)cc1 (configuration not stated) ?
aDG glyco act: 1.3; MPTP block: -3.0; NadD block: -5.8; TAG inh: 22.2

How did COc1ccc(NC(=O)c2cc3ccccc3oc2=O)c(OC)c1 do in these assays?
aDG glyco act: -0.2; MPTP block: 2.3; NadD block: 2.7

What do the screens show for `Cn1c(SCC(=O)NC2CCCCC2)nnc1C(F)(F)F`?
aDG glyco act: -0.2; MPTP block: -1.5; NadD block: 0.8; TAG inh: 1.9

How did N#C/C(=C/c1ccc(F)cc1)S(=O)(=O)c1ccccc1 do in these assays?
aDG glyco act: -0.2; MPTP block: -4.0; NadD block: -5.9; TAG inh: -1.9

How did COC(=O)[C@@]12C[C@@H](CC(=O)NCCc3ccccc3OC)C(=O)N(Cc3ccco3)C1=CCC(C)(C)C2 do in these assays?
aDG glyco act: -0.3; MPTP block: -1.1

How did CN1CCC2(CC1)Nc1nc(SCc3ccc(Cl)cc3)nn1C1=C2CN(C)CC1 do in these assays?
aDG glyco act: 2.2; MPTP block: 63.4*; NadD block: -8.0; TAG inh: 24.0; Rh123 counter: -14.2; MPTP abs DR: 9.72*; MPTP counter DR: >80

How did CN1CCN(CCCN2c3ccccc3Sc3ccc(Cl)cc32)CC1 do in these assays?
aDG glyco act: 0.2; MPTP block: 91.9*; NadD block: 0.9; TAG inh: 16.5; Rh123 counter: -18.6

What do the screens show for `c1ccc(-c2ccc(CNC3CC3)cc2)cc1`?
aDG glyco act: 0.0; MPTP block: 0.1; NadD block: -5.4

Results for CN(C)S(=O)(=O)c1cccc(NC(=S)Nc2cc(Cl)cc(Cl)c2)c1 ?
aDG glyco act: -0.2; MPTP block: 88.5*; NadD block: 1.0; Rh123 counter: 93.5*

What do the screens show for `CCSc1ccc2c(c1)N(CCCN1CCN(C)CC1)c1ccccc1S2`?
aDG glyco act: 0.7; MPTP block: 95.7*; NadD block: 4.8; TAG inh: 4.7; Rh123 counter: -20.0

How did CCCCCCN1C=C/C(=C\C=C(C#N)C#N)c2ccccc21 do in these assays?
aDG glyco act: -0.6; MPTP block: 51.0*; NadD block: -6.8; Rh123 counter: -10.3; MPTP abs DR: 9.33*; MPTP counter DR: <2.5*
